# FAK blocker – inhibitors of human focal adhesion kinase | hit rate 0.84% among 97,000 | AID 727 | biochemical FAK kinase activity assay | inhibition, %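 (tested at 7 µM)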
# Smad3 inh – inhibitors of human Smad3 transcription factor binding | TR-FRET Smad3/Dy647-FoxH1 peptide binding, europium anti-His | inhibition, % at 25 µM | hit rate 0.29% among 88,000 | AID 630;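 active = compounds that reduce the energy-transfer binding signal between the protein and its labelled peptide by more than half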
# Target sequence (P84022 whole entry, looked up): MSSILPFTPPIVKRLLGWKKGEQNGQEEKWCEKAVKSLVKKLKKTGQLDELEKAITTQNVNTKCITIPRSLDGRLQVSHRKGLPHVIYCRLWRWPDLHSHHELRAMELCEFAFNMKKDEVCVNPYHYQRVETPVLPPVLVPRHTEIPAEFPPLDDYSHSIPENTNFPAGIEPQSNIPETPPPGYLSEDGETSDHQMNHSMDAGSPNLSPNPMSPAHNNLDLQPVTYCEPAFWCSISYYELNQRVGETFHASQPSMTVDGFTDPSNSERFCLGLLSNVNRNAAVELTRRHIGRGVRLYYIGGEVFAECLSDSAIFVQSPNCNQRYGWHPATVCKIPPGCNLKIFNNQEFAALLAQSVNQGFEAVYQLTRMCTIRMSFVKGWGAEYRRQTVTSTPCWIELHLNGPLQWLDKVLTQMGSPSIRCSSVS
# ERa coact pot – enhances coactivator binding to human estrogen receptor alpha; P03372; TR-FRET ERalpha-LBD/SRC-Cy5 coactivator binding, 2 h; 100 = basal binding, no effect; coactivator binding (% of control), % at 25.6 µM; hit rate 1.3% among 86,000; AID 639; in the data active = activity above about 200%;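 note: binding measured in presence of low estradiol as agonist stimulus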
# ERa coact inh – ER-alpha (human) coactivator binding inhibition. P03372. TR-FRET ER-alpha LBD / SRC-1 peptide, estradiol-bound. inhibition, % at 25.6 µM. hit rate 1.7% among 86,000; in the data active = inhibition above about 50%
# ERb coact inh – ER-beta (human) coactivator binding inhibition; AID 633; Q92731; inhibition, % at 25.6 µM; TR-FRET ER-beta LBD / SRC1-Cy5 peptide binding; receptor agonist-loaded with 1 µM estradiol; hit rate 1.3% among 86,000;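 active = compounds whose percent inhibition of the receptor-coactivator binding signal exceeds about 50% in the single-dose screen, limit read from the data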
# FAK inh conf – confirmation of human focal adhesion kinase (FAK) inhibitors; FAK kinase biochemical inhibition assay; shares compounds with FAK blocker; inhibition, % at 7 µM; hit rate 28% among 750
# Numbers stand for hits; . = inactive; / = no result given; [ ] = remark or other dose. Hits are enriched below; roughly 3.3% of the tested compounds scored in any of these assays. Cut-off read from the data, not from the text of the source, unless noted: active = inhibition above about 19%; inactive = the rest.
SMILES,FAK blocker,Smad3 inh,ERa coact pot,ERa coact inh,ERb coact inh,FAK inh conf
CCOc1cc(CNc2ccc(O)cc2)ccc1OCc1ccc(Cl)cc1Cl,32,/,/,/,/,.
CSc1nc(SCC(=O)NC(c2ccccc2)c2ccccc2)c2c3c(sc2n1)CN(C)CC3,24,.,.,.,.,.
Brc1ccc2ncnc(Nc3ccc(N4CCOCC4)cc3)c2c1,20,.,.,59[fluorescence artefact?],82[fluorescence artefact?],.
COCCn1c(C)cc(C(=O)CSc2nnc(C)s2)c1C,/,.,.,.,.,/
c1ccc2c(c1)nc(N1CCOCC1)c1c3ccccc3[nH]c21,31,.,.,.,.,.
Cc1ccc2nc3c(cc(C(N)=S)c(=N)n3CCCOC(C)C)c(=O)n2c1,28,.,.,.,.,.
COc1ccc(OC)c(NC(=O)CSc2ncccc2C(=O)O)c1,.,.,.,.,.,/
O=C(CSc1nnc(-c2ccccn2)n1Cc1ccco1)c1ccccc1,.,.,.,.,.,/
Cc1ccnc(NC(=O)c2cccc(NS(=O)(=O)c3ccccc3C)c2)c1,.,/,/,/,/,/
Cc1ccccc1OCC(=O)NNC(=O)c1ccc(-c2ccccc2)cc1,20,/,/,/,/,.
CCN(CC)C(=O)N1CCc2ccccc2C1CN1C(=O)c2ccccc2C1=O (stereo not given),.,.,.,.,.,/
CCOC(=O)CC(=O)Nc1ccccc1C(=O)O,.,/,/,/,/,/
Cc1ccc(C2C(/C=C3/SC(=S)NC3=O)=C(c3cccs3)Oc3ccccc32)cc1 (stereo not given),.,.,.,.,.,/
Cc1ccc(NC(=O)Cn2cncc2-c2ccc([N+](=O)[O-])cc2)cc1C,24,/,/,/,/,.
COc1ccc(-n2c(N)c(C(=O)NCc3ccco3)c3nc4ccccc4nc32)c(OC)c1,.,.,.,.,.,/
NC1=C(O)C(=O)[C@H](c2c[nH]c3ccc(OCc4ccccc4)cc23)O1,/,.,/,/,/,/
COc1ccc(CC[N@+]2(C)COc3cc4oc(=O)cc(C)c4cc3C2)cc1OC,/,.,/,/,/,/
CN1c2ccccc2C(C)(C)C12C=Nc1c(ccc3ccccc13)O2 (stereo not given),32,.,.,.,.,.
COc1ccc(Br)cc1CNc1ccc(O)cc1,47,.,.,.,.,.
CCN(CC)CCOC(=O)c1c(C)n(C)c2ccc(OC)cc12,.,/,/,/,/,/
COC(=O)c1ccc(NCCc2csc(-c3ccc(C)cc3)n2)c([N+](=O)[O-])c1,.,/,/,/,/,/
CCC(=O)N1CCCn2c1nc1ccccc12,.,.,.,.,.,/
NC(=S)SCCC(=O)O,/,.,/,/,/,/
O=C(Nc1ccccc1Cl)ON=C1c2ccccc2-c2ccccc21,35,/,/,/,/,.
CCC(=O)Nc1ccc2nc(C)n(CC(=O)Nc3ccccc3)c(=O)c2c1,.,.,.,.,.,/
SMILES,FAK blocker,Smad3 inh,ERa coact pot,ERa coact inh,ERb coact inh,FAK inh conf
COc1ccc2c(c1)c(=O)oc1cc(OCC(=O)NC3CC3)ccc12,.,.,.,.,.,/
CC(=O)N(/N=C1\Sc2ccccc2C1=O)c1ccccc1C,22,.,.,.,.,.
CCOC(=O)C1=C(c2ccccc2)OC(N)=C(C#N)C1C1CCCCC1 (stereo not given),24,.,.,.,.,21
CCOCC(=O)Nc1c(C(=O)Nc2ccc(OC)cc2OC)oc2ccccc12,.,.,.,.,.,/
CCN1CCN(c2cc(C)c3cc(NC(=O)c4cncc(Br)c4)ccc3n2)CC1,26,.,.,.,.,.
COc1cccc(CN2CC(O)=C(c3nc(-c4ccc(Cl)cc4)cs3)C2=N)c1,32,/,/,/,/,26
O=C(N/N=C1/C(=O)c2cccc3cccc1c23)c1ccc(Cl)cc1,92,/,/,/,/,87
C=C(C)c1cccc(C(C)(C)NC(=O)N2CCCC2)c1,.,.,.,.,.,/
COCCn1c(SCC(=O)Nc2sc(C)c(C)c2C#N)nnc1-c1ccc(OC)cc1,.,.,.,.,.,/
CC(C)(C)CC(C)(C)c1ccc(O)c(C[N+](C)(C)[O-])c1,/,.,/,/,/,/
COc1ccc(-c2nnc(SC(C)C(=O)Nc3nccs3)n2-c2ccccc2)cc1OC (stereo not given),49,.,.,.,.,.
COCCNC(=O)C(c1ccc(C)o1)N(C(=O)c1snc(C(N)=O)c1N)c1cc(C)cc(C)c1 (stereo not given),23,.,.,.,99[fluorescence artefact?],.
Cn1nc(CC(=O)Nc2ncc(Br)s2)c2ccccc2c1=O,.,.,.,.,50,/
O=C(Nc1ccccc1)ON=C1c2ccccc2-c2ccccc21,41,/,/,/,/,.
O=c1oc(-c2ccc(Br)o2)nc2ccccc12,35,.,.,.,.,37
CCN(CC)CCn1c2ccccc2c2cnc(N)c(C#N)c21,40,.,.,.,.,.
CC(=O)Nc1nc(CC(C)C)cc2c1c(=O)oc1ccccc12,.,.,.,.,.,/
O=C1C(=O)c2ccccc2C(O)=C1Cc1ccccc1,/,.,/,/,/,/
Clc1ccc2c(c1)N(CCCN1CCCC13CCCCC3)c1ccccc1S2,/,.,/,/,/,/
CCOC(=O)c1cnc(-n2nc(C)cc2C)nc1NCc1ccccc1,.,.,.,.,.,/
Cc1ccc(/C=N\Nc2nc3ccc(Cl)cc3[nH]2)o1,21,/,/,/,/,.
COc1ccc(-c2nnc(Nc3nc4c(OC)cccc4s3)o2)cc1,56,.,.,77[fluorescence artefact?],73[fluorescence artefact?],27
CCOc1ccccc1-c1nc(C(N)=O)c2[nH]c(=O)n(-c3ccc(F)cc3)c2n1,.,.,.,.,.,/
O=C(CC1C(=O)NCCN1C(=O)Nc1ccccc1)Nc1ccc2c(c1)OCO2 (stereo not given),.,.,.,.,.,/
Cc1ccsc1C=Nc1ccc(O)cc1,50,.,.,.,76[fluorescence artefact?],.
SMILES,FAK blocker,Smad3 inh,ERa coact pot,ERa coact inh,ERb coact inh,FAK inh conf
CC(C)CO[C@H](c1ccc2c(c1)OCO2)[C@H](C)Br,/,.,/,/,/,/
CCC1=C(C[C@H]2NCCc3ccccc32)C[C@H]2c3cc(OC)c(OC)cc3CCN2C1,/,.,/,/,/,/
CCC(C)n1cnc2c(c1=O)c1nc3ccccc3nc1n2-c1ccc2c(c1)OCCO2 (stereo not given),21,.,246,.,.,.
COc1cc(C(=O)Nc2cccc(-c3nc4cc(C)ccc4o3)c2C)cc(OC)c1OC,.,.,.,.,.,/
Cc1c(-c2ccc(F)cc2)nc(N)c(C#N)c1-c1cccs1,.,.,.,.,.,/
COc1ccc(C(=O)Nc2nc3ccc4nc(C)sc4c3s2)cc1,27,.,.,.,.,38
CCOC(=O)N1CCC2(CC1)C(C#N)=C(N)Oc1n[nH]c(CSc3ccc(C)cc3)c12,22,.,.,.,.,.
CC1(C)N=C(N)N=C(N)N1c1cccc(CSc2ccccc2)c1,/,.,/,/,/,/
COc1ccc(-c2nnc(SC(C)C(=O)Nc3nccs3)n2Cc2ccccc2)cc1OC (stereo not given),.,.,.,.,.,/
CCNC(=S)N/N=C1\C(=O)c2cccc3cccc1c23,.,/,/,/,/,/
COCCNC(=O)c1onc(CSc2ccc(C(C)C)cc2)c1C(=O)O,.,/,/,/,/,/
C=CCn1c(SCC(=O)c2ccc(O)c(O)c2)nnc1-c1ccccc1OC,.,.,.,.,.,/
Brc1cccc(-c2nc(-c3ccncc3)no2)c1,/,.,.,.,.,/

# Compound activity as filed in PubChem BioAssay.
